Assay [1] can be described thus: qHTS assay to identify small molecule agonists of H2AX - cell viability counter screen (AID 1224847; calls by dose curve; further: top concentration of the series differs between compounds; nearly all actives have a fitted effect of over 30% in size). Put shortly: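 Wild-type CHO-K1 cells (10% FBS medium) were plated overnight at 37C, exposed to compounds at 15 concentrations for 3 hr at 37C (0.76% DMSO final), and viability was read as CellTiter-Glo luminescence after 30 min at room temperature.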
(qHTS replaces the single test concentration by a dilution series.)

Assay [2] in a line: A CellTox Green Cytotoxicity Assay to monitor cytotoxicity in HEK293 cells - 0 hour (AID 1224869). Further: nearly all actives have a fitted effect of over 50% in size. In a few lines:
(§1)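 Cells (HEK293, 600/well) and dye reagent are dispensed together. After 5 h at 37 C, 23 nL compound is pinned in. Plates stay at 37 C for 40 h with fluorescence read at 0h, 8h, 16h, 24h, 32h and 40h.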

A short description of assay [3]: A CellTox Green Cytotoxicity Assay to monitor cytotoxicity in HEK293 cells - 40 hour (AID 1224871). Further: nearly all actives have a fitted effect of over 45% in size. In a few lines:
as §1

Assay [4] in a line: qHTS RealTime-Glo MT Cell Viability Assay in HEK293 cells - 16 hour (AID 1224872). Further: nearly all actives have a fitted effect of over 50% in size. Further: potency means the concentration at half of the fitted maximal effect. Put shortly:
(§2)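 Tox21 10K qHTS, HEK293, 600 cells/well, RealTime-Glo reagent co-dispensed with cells; 5 h preincubation, compound by pintool, 37 C, luminescence at 0–40 h.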

Assay [5] in a line: qHTS RealTime-Glo MT Cell Viability Assay in HepG2 cells - 8 hour (AID 1224873). Further: nearly all actives have a fitted effect of over 55% in size. In a few lines: (§3)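 HepG2 cells mixed with RealTime-Glo MT reagents (NanoLuc plus cell-permeant prosubstrate) were seeded at 600 cells/well, incubated 5 h at 37 C/5% CO2, then pinned with compounds in DMSO; nonlytic luminescence tracked viability during 40 h treatment.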
Assay [6] can be described thus: A CellTox Green Cytotoxicity Assay to monitor cytotoxicity in HEK293 cells - 24 hour (AID 1224875). Further: nearly all actives have a fitted effect of over 45% in size. Further: potency means the concentration at half of the fitted maximal effect. In a few lines: as §1
Assay [7] is described as follows: A CellTox Green Cytotoxicity Assay to monitor cytotoxicity in HepG2 cells - 24 hour (AID 1224878). Further: nearly all actives have a fitted effect of over 45% in size. Further: potency means the concentration at half of the fitted maximal effect. Put shortly: (§4)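 Cells and non-lytic dye reagent are dispensed together (600 HepG2 cells/well) and incubated 5 h before DMSO compound transfer. Kinetic fluorescence is then recorded in the same wells during 40 h at 37 C.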
Assay [8] is described as follows: A CellTox Green Cytotoxicity Assay to monitor cytotoxicity in HEK293 cells - 32 hour (AID 1224881). Further: nearly all actives have a fitted effect of over 40% in size. Further: potency means the concentration at half of the fitted maximal effect. In a few lines:
as §1

Assay [9] can be described thus: qHTS assay to identify small molecule agonists of the hypoxia (HIF-1) signaling pathway (AID 1224846; active means well fitted activation curve with a large enough effect in the signal ratio in the repeat runs, not every such curve was filed as active; the % refers to the signal ratio). In a few lines: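 Compounds from the Tox21 10K library, dissolved in DMSO, are tested for induction of a hypoxia response element–controlled beta-lactamase reporter in ME-180 cells. Exposure lasts 17 hrs at 37C after a 5 hr settling period, followed by CCF4-AM FRET substrate.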

A short description of assay [10]: qHTS RealTime-Glo MT Cell Viability Assay in HepG2 cells - 40 hour (AID 1224870). Further: nearly all actives have a fitted effect of over 50% in size. In a few lines: as §3
Assay [11] is described as follows: A CellTox Green Cytotoxicity Assay to monitor cytotoxicity in HepG2 cells - 16 hour (AID 1224876). Further: nearly all actives have a fitted effect of over 45% in size. Put shortly: as §4
Assay [12] can be described thus: qHTS RealTime-Glo MT Cell Viability Assay in HepG2 cells - 32 hour (AID 1224877). Further: nearly all actives have a fitted effect of over 55% in size. Put shortly:
(§5)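 Cells + NanoLuc/prosubstrate dispensed (600 cells/well) → 5 h at 37 C/5% CO2 → compounds in DMSO transferred → 40 h incubation at 37 C, luminescence read at 0, 8, 16, 24, 32, 40 h.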

The nature of assay [13]: A CellTox Green Cytotoxicity Assay to monitor cytotoxicity in HepG2 cells - 40 hour (AID 1224879). Further: nearly all actives have a fitted effect of over 40% in size. Further: potency means the concentration at half of the fitted maximal effect. Put shortly:
as §4

A short description of assay [14]: qHTS RealTime-Glo MT Cell Viability Assay in HEK293 cells - 0 hour (AID 1224880). Put shortly:
(§6)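 Real-time viability in HEK293: signal arises when living cells convert a prosubstrate for NanoLuc in the medium, so luminescence tracks viable cell number. Compound (23 nL, DMSO) added 5 h post-seeding; kinetic reads at 0–40 h, 37 C.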

Assay [15] in a line: qHTS RealTime-Glo MT Cell Viability Assay in HepG2 cells - 24 hour (AID 1224867). Further: nearly all actives have a fitted effect of over 50% in size. In a few lines: as §5
Assay [16] is described as follows: qHTS RealTime-Glo MT Cell Viability Assay in HEK293 cells - 32 hour (AID 1224868). Further: nearly all actives have a fitted effect of over 50% in size. Further: potency means the concentration at half of the fitted maximal effect. In a few lines: as §2
The nature of assay [17]: qHTS RealTime-Glo MT Cell Viability Assay in HEK293 cells - 40 hour (AID 1224874). Further: nearly all actives have a fitted effect of over 50% in size. Further: potency means the concentration at half of the fitted maximal effect. The conditions noted are these: RealTime-Glo luminescence; max response: hits give low values. In a few lines: as §6
Assay [18] in a line: qHTS assay to identify small molecule antagonists of the estrogen related receptor (ERR) signaling pathway from Tox21 library (AID 1224848). Further: nearly all actives have a fitted effect of over 50% in size. Further: potency means the concentration at half of the fitted maximal effect. Put shortly: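 Tox21 10K compounds in DMSO tested for ERR pathway antagonism in NTP's ERR cell line; 18 h, 37 C exposure; ONE-Glo luminescence.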
Assay [19] is described as follows: qHTS assay to identify small molecule agonists of the estrogen related receptor (ERR) signaling pathway from Tox21 library (AID 1224849; calls by dose curve; further: nearly all actives have a fitted effect of over 15% in size). The conditions noted are these: ERR reporter cell line, ONE-Glo luciferase, 18 h; at 92.4 µM (top of the series) unless noted. In a few lines:
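Cells carrying the ERR reporter were plated and allowed to settle for 6 h, exposed to library compounds for 18 h at 37 C, then lysed with ONE-Glo and luminescence measured.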

The values below come from PubChem BioAssay (Tox21).

The structures appear in SMILES notation. Unmarked numbers belong to inactive results. Inconclusive results are not listed. The source made the active and inactive calls. Unless noted, the call rests on the fitted dose curve; in most records, active means well fitted curve in the direction sought with a large enough effect in the repeat runs; inconclusive means weak or mixed curves; inactive means no such curve, though single readings can be large; an effect the other way counts as inactive or inconclusive.
On the % scale 0 is the no-effect control and ±100 the full control effect.

With `CN1CCN(C2=Nc3cc(Cl)ccc3Nc3ccccc32)CC1`, the Potency entry in assay [1], in [2], in assay [3], in [4], in [5] and in assay [6] was “inactive” in each case. In assay [8], the Potency result was “inactive”. For the same compound, in assay [7], the Potency was 23.9 µM (active).
Take `Cc1cc(C)c(S(=O)(=O)O)cc1N=Nc1cc(S(=O)(=O)O)c2ccccc2c1O`: in assay [9], the result was inactive. Further, the Potency result in assay [2], in assay [10], in assay [3], in assay [5], in [6] and in assay [11] was “inactive” throughout. Also, the Potency entry in [12], in [7], in [13], in [14] and in assay [8] was “inactive” throughout.
`C=CC(C)(CCC=C(C)C)OC(=O)c1ccccc1` (configuration not stated): the compound was called inactive in assay [9]. Also, the Potency entry in assay [15], in assay [16], in [2], in [10], in assay [4] and in assay [5] was “inactive” throughout. For the same compound, the Potency entry in [12], in [7], in [13] and in assay [14] was “inactive” in each case. For the same compound, the max response in assay [17] was -13.6%.
Turning to `O=C(O)Cc1cc(I)c(Oc2ccc(O)c(I)c2)c(I)c1`, the Potency entry in [1], in [15], in assay [16], in assay [2], in [10] and in [3] was “inactive” throughout. The Potency entry in assay [4], in [5], in [6], in assay [11], in [12] and in assay [7] was “inactive” in each case. The Potency entry in assay [13] and in assay [8] was “inactive” in each case. Also, the Potency in assay [18] was 27.3 µM (active). Further, the activity change, positive = activation in assay [19] was -36.3%. Besides, the max response in assay [17] is 4.51%.
Regarding `C=Cc1c(C)c2cc3[nH]c(cc4nc(cc5nc(cc1[nH]2)C(C)=C5CCC(=O)O)C(CCC(=O)O)=C4C)c(C)c3C=C`, the Potency entry in assay [1], in [16], in assay [2], in assay [10], in assay [3] and in assay [4] was “inactive” in each case. Besides, the Potency result in [6], in assay [11], in assay [12], in assay [7], in assay [13] and in [8] was “inactive” throughout. Moreover, the activity change, positive = activation in assay [19] is -18% [at 42.5 µM]. For the same compound, the max response in assay [17] is -11.2%.
Consider `O=C(O)c1cn(C2CC2)c2cc(Cl)c(F)cc2c1=O`, for which the result in [9] was inactive. Further, the Potency entry in [1], in assay [15], in assay [10], in assay [5], in assay [11] and in assay [12] was “inactive” throughout. In [7], the Potency result is “inactive”.
In the case of `Cc1cc(O)ccc1N`, the compound was classed as inactive in assay [9]. In assay [19], the activity change, positive = activation is -16.6%. Also, the Potency result in [15], in assay [2], in assay [10], in assay [11], in assay [12] and in [7] was “inactive” in each case. Moreover, the Potency result in [13] is “inactive”. The Potency in [16] was 49.2 µM (active); in [4] it was 49.2 µM (active); in [17], 43.9 µM (active); in assay [6], 34.9 µM (active); in [8] it was 34.9 µM (active).
With `CC(C)NCC(O)COc1ccc(CC(N)=O)cc1` (configuration not stated), the Potency result in assay [1], in assay [15], in assay [16], in [2], in assay [10] and in assay [3] was “inactive” each time. Besides, the Potency entry in [4], in assay [6], in [11], in assay [12], in [7] and in assay [13] was “inactive” each time. Further, the Potency entry in assay [14] and in assay [8] was “inactive” each time. Besides, the max response in assay [17] is -1.4%.
For the compound `NCCCOCCOCCOCCCN`, the Potency result in [1], in assay [16], in [2], in assay [10], in assay [3] and in [4] was “inactive” throughout. The Potency entry in assay [5], in assay [6], in assay [11], in [12], in [7] and in assay [13] was “inactive” throughout. In addition, the Potency result in assay [14] and in assay [8] was “inactive” throughout. In [17], the max response is -18%.
Turning to `CC(C(=O)O)c1ccc(C(=O)c2ccccc2)s1` (configuration not stated), the Potency result in assay [1], in [15], in [16], in assay [2], in [10] and in [3] was “inactive” throughout. Besides, the Potency result in assay [4], in [5], in [6], in assay [11], in assay [12] and in [7] was “inactive” each time. For the same compound, the Potency entry in [14] and in [8] was “inactive” in each case. The max response in assay [17] is 4.65%.
Turning to `CC(C)(C)c1ccc(OCC2CO2)cc1` (configuration not stated), the call in assay [9] was inactive. Moreover, the Potency result in assay [18], in [15], in assay [16], in assay [2], in [10] and in assay [4] was “inactive” throughout. The Potency result in assay [5], in assay [12], in [7], in assay [13] and in assay [14] was “inactive” throughout. Further, the activity change, positive = activation in [19] was 3.37%. For the same compound, the max response in assay [17] is -5.37%.
For `CCN(CC)CCOc1ccc2c(c1)C(=O)c1cc(OCCN(CC)CC)ccc1-2`, the result in assay [9] was inactive. For the same compound, the Potency in assay [18] was 18.8 µM (active); in assay [16], 13.4 µM (active); in assay [17], 15.1 µM (active); in assay [13] it was 26.8 µM (active). Further, the activity change, positive = activation in [19] was -38.3% [at 42.5 µM]. For the same compound, the Potency entry in assay [2], in [5], in [6] and in assay [14] was “inactive” throughout.
In the case of `COc1ccc(OC)c(OC)c1`, in [9], the result was inactive. The Potency entry in [1], in [2], in assay [10], in assay [3], in [4] and in assay [5] was “inactive” each time. In addition, the Potency result in assay [6], in assay [11], in [12], in assay [7], in assay [13] and in assay [14] was “inactive” each time. For the same compound, the Potency result in [8] was “inactive”. For the same compound, the max response in assay [17] is 15.8%.
As for `O=S(=O)(O)c1ccc(O)c2ncccc12`, the call in [9] was inactive. Also, the Potency result in [15], in assay [16], in [2], in [10], in assay [4] and in [5] was “inactive” each time. Moreover, the Potency result in assay [6], in assay [11], in assay [12], in [7], in assay [13] and in assay [14] was “inactive” each time. The Potency result in assay [8] was “inactive”. In assay [17], the max response was 27.2%.
`CCOC(=O)CC(=O)c1cc(F)c(Cl)nc1Cl`: the compound was called inactive in assay [9]. Moreover, the Potency result in assay [1], in assay [15], in assay [2], in assay [10], in [5] and in assay [12] was “inactive” each time. For the same compound, the Potency entry in assay [7] and in assay [13] was “inactive” each time.
Turning to `CC(C)c1ccc2c(C(C)C)cc(C(C)C)c(S(=O)(=O)O)c2c1`, the call in [9] was inactive. Moreover, the Potency result in assay [16], in assay [2], in [10], in assay [4], in assay [5] and in [11] was “inactive” in each case. Further, the Potency entry in assay [12], in assay [7] and in assay [14] was “inactive” each time. Moreover, in assay [17], the max response was -12.5%.
`CC1(C)CCC(C)(C)c2cc(NC(=O)c3ccc(C(=O)O)cc3)ccc21`: the compound was called inactive in assay [9]. Moreover, the Potency result in [1], in [2], in assay [10], in assay [3], in [6] and in [11] was “inactive” throughout. For the same compound, the Potency result in assay [12], in [7] and in [8] was “inactive” each time.
As to `c1ccc(-c2nc[nH]c2-c2ccccc2)cc1`, the Potency entry in [1], in [15], in assay [16], in [2], in assay [10] and in assay [3] was “inactive” in each case. The Potency entry in assay [4], in [5], in assay [6], in assay [12], in assay [14] and in [8] was “inactive” each time. The max response in assay [17] was -25%.
